# Experimental data: PubChem BioAssay (NCATS)
# A number with no mark means an inactive call. Records with an inconclusive call do not appear. Entries that show only a call come without a potency. The source made the active and inactive calls. Unless noted, calls come from the whole dose curve; as a rule, active = well fitted curve in the direction sought with a large enough effect; inconclusive = small, poorly fitted or top-dose-only effect, or another doubt; inactive = no such curve, though single readings can be large; an effect the other way counts as inactive or inconclusive.
# What was measured:
# [1] = system: C33A; experiment: Primary qHTS to identify gynecologic anti-cancer compounds using libraries of approved drugs and bioactive compounds (AID 1345084); conditions: Gynecologic cancer cell panel viability, ATPlite luminescence, 48 h; series mostly up to 57.5 µM; note: nearly all actives have a fitted effect of over 55% in size; note: potency is the fitted concentration of half-maximal effect
# Outline: (§1)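 ATP-based viability (ATPlite), 1,000 cells/well, 16 h pre-incubation, 48 h compound at 37 C, 5% CO2, 15 min RT before read.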
# [2] = system: CASKI; experiment: as above; conditions: Gynecologic cancer cell panel viability, ATPlite luminescence, 48 h; series mostly up to 57.5 µM
# Outline: as §1
# [3] = system: Es-2; experiment: as above; conditions: Gynecologic cancer cell panel viability, ATPlite luminescence, 48 h; series mostly up to 57.5 µM
# Outline: as §1
# [4] = system: HeLa; experiment: as above; conditions: Gynecologic cancer cell panel viability, ATPlite luminescence, 48 h; series mostly up to 57.5 µM
# Outline: as §1
# [5] = system: Hek293T; experiment: as above; conditions: Gynecologic cancer cell panel viability, ATPlite luminescence, 48 h, control line for the selectivity index; series mostly up to 57.5 µM
# Outline: as §1
# [6] = system: JEG-3; experiment: as above; conditions: Gynecologic cancer cell panel viability, ATPlite luminescence, 48 h; series mostly up to 57.5 µM
# Outline: as §1
# [7] = system: OV90; experiment: as above; conditions: Gynecologic cancer cell panel viability, ATPlite luminescence, 48 h; series mostly up to 57.5 µM
# Outline: as §1
# [8] = system: SKOV3; experiment: as above; conditions: Gynecologic cancer cell panel viability, ATPlite luminescence, 48 h; series mostly up to 57.5 µM
# Outline: as §1
# [9] = system: Tov-21-G; experiment: as above; conditions: Gynecologic cancer cell panel viability, ATPlite luminescence, 48 h; series mostly up to 57.5 µM
# Outline: as §1
# [10] = system: Tov112D; experiment: as above; conditions: Gynecologic cancer cell panel viability, ATPlite luminescence, 48 h; series mostly up to 57.5 µM
# Outline: as §1
# [11] = Drug repurposing screens with cells derived from glioblastoma tumor samples (AID 1345199); conditions: GBM patient neurospheres viability, ATP luminescence, 48 h; for Potency: tumour line A; note: potency is the fitted concentration of half-maximal effect; for all read-outs here: nearly all actives have a fitted effect of over 40% in size
# Outline: (§2)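 Primary testing used CD133+ neurospheres from four GBM patients, seven concentrations, 48 h exposure and ATP-based viability; confirmation added three slower-growing patient lines.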
# [12] = system: astro; experiment: as above; conditions: viability, ATP luminescence, 48 h; series mostly up to 45.9 µM
# Outline: as §2
# [13] = qHTS assay for small molecule activators of the human pregnane X receptor (PXR) signaling pathway (AID 720659; call rule not given here)
# [14] = system: PA-1; experiment: Primary qHTS to identify gynecologic anti-cancer compounds using libraries of approved drugs and bioactive compounds (AID 1345084); conditions: Gynecologic cancer cell panel viability, ATPlite luminescence, 48 h; series mostly up to 57.5 µM; note: nearly all actives have a fitted effect of over 55% in size; note: potency is the fitted concentration of half-maximal effect
# Outline: as §1
# [15] = qHTS assay to identify inhibitors of the type 1 interferon - major histocompatibility complex class I in skeletal muscle: Counter screen cell viability and HiBit confirmation (AID 1347412); conditions: iHSKM muscle cells + IFN-b, HiBiT or CellTiter-Glo, 24 h; note: nearly all actives have a fitted effect of over 60% in size; note: potency is the fitted concentration of half-maximal effect
# Outline: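 Luminescence read-out: Nano-Glo HiBiT lytic signal from C-terminally HiBiT-tagged HLA-B in CRISPR-edited human myoblasts, plus CellTiter Glo ATP as viability counter screen. IFN-beta 4.0 ng/ml; 24 hrs treatment at 37 C, 5% CO2.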
# [16] = target: Nuclear receptor subfamily 1 group I member 2 (Rattus norvegicus) (UniProt Q9R1A7); experiment: qHTS assay for small molecule activators of the rat pregnane X receptor (rPXR) signaling pathway (AID 651751; call rule not given here); conditions: rPXR reporter cells, luciferase (One-Glo), 24 h
# Sequence of Nuclear receptor subfamily 1 group I member 2 (Rattus norvegicus) (Q9R1A7 whole entry, looked up): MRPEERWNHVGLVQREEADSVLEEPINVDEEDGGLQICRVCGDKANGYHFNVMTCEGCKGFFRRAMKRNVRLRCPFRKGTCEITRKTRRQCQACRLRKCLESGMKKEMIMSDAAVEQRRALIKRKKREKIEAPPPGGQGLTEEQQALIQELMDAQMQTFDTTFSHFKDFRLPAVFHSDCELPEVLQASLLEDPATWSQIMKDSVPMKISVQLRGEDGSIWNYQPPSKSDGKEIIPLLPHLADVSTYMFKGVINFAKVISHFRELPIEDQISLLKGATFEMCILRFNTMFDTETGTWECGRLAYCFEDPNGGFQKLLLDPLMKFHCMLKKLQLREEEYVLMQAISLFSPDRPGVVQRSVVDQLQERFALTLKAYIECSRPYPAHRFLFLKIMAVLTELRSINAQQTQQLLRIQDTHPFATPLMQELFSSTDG
# [17] = at 45.9 µM (top of the series), tumour line B
compound,measurement,setting,value
CCn1cc(C(=O)O)c(=O)c2ccc(C)nc21,Potency,[1],inactive
same,Potency,[2],inactive
same,Potency,[3],inactive
same,Potency,[4],inactive
same,Potency,[5],inactive
same,Potency,[6],inactive
same,Potency,[7],inactive
same,Potency,[8],inactive
same,Potency,[9],inactive
same,Potency,[10],inactive
same,"activity, negative = cell killing",[11]; [17],-0.634%
same,"activity, negative = cell killing","[11]; at 45.9 µM (top of the series), tumour line D",-3.73%
same,"activity, negative = cell killing","[11]; at 46.1 µM (top of the series), tumour line C",-15.1%
same,Potency,[12],inactive
same,outcome,[13],inactive
CC1CCC(C(=O)N(c2cc(C#CC(C)(C)C)sc2C(=O)O)C2CCC(O)CC2)CC1 (stereo not drawn),Potency,[1],inactive
same,Potency,[3],inactive
same,Potency,[4],inactive
same,Potency,[5],inactive
same,Potency,[7],inactive
same,Potency,[14],inactive
same,Potency,[9],inactive
same,Potency,[10],inactive
C=C1C(=O)[C@@]23C(CC[C@@H]1[C@H]2O)[C@@]12CO[C@]3(O)[C@@H](O)[C@@H]1C(C)(C)CC[C@@H]2O (stereo partly drawn),Potency,[1],28.2 µM (active)
same,Potency,[4],inactive
same,Potency,[5],28.2 µM (active)
same,Potency,[7],inactive
same,Potency,[10],inactive
same,Potency,[15]; HiBiT,8.83 µM (active)
same,Potency,[15]; Viability,35.2 µM (active)
O=C(NCc1ccccc1)c1csc(Nc2ccncn2)n1,Potency,[1],inactive
same,Potency,[2],inactive
same,Potency,[3],inactive
same,Potency,[4],inactive
same,Potency,[5],inactive
same,Potency,[6],inactive
same,Potency,[7],inactive
same,Potency,[14],inactive
same,Potency,[10],inactive
same,Potency,[15]; HiBiT,9.91 µM (active)
same,"activity change, negative = inhibition","[15]; Viability, at 45.9 µM (top of the series)",-20.4%
CC(C)C(=O)Oc1ccc(CO)cc1[C@H](CCN(C(C)C)C(C)C)c1ccccc1,Potency,[2],inactive
same,Potency,[3],inactive
same,Potency,[4],inactive
same,Potency,[5],inactive
same,Potency,[6],inactive
same,Potency,[7],inactive
same,Potency,[14],inactive
same,Potency,[8],inactive
same,Potency,[9],inactive
same,Potency,[10],inactive
COc1cc(N2CCC(N3CCN(C)CC3)CC2)ccc1Nc1ncc(Cl)c(Nc2ccccc2S(=O)(=O)C(C)C)n1,Potency,[2],7.94 µM (active)
same,Potency,[4],3.16 µM (active)
same,Potency,[6],inactive
same,Potency,[14],10 µM (active)
same,Potency,[9],7.08 µM (active)
same,Potency,[15]; HiBiT,17.6 µM (active)
CC(C)OC(=O)C(C)(C)Oc1ccc(C(=O)c2ccc(Cl)cc2)cc1,Potency,[1],inactive
same,Potency,[2],inactive
same,Potency,[4],inactive
same,Potency,[6],inactive
same,Potency,[7],inactive
same,Potency,[14],inactive
same,Potency,[8],inactive
same,Potency,[9],inactive
same,Potency,[10],inactive
same,"activity, negative = cell killing",[11]; [17],-21.9%
same,Potency,[11],11.2 µM (active)
same,Potency,[12],inactive
same,max response,[16],-0.28%
CN1C[C@H]2c3ccccc3Oc3ccc(Cl)cc3[C@@H]2C1,Potency,[1],inactive
same,Potency,[2],inactive
same,Potency,[4],inactive
same,Potency,[6],inactive
same,Potency,[14],inactive
same,Potency,[9],inactive
same,Potency,[10],inactive
same,"activity, negative = cell killing",[11]; [17],-17.5%
same,Potency,[11],10 µM (active)
CC(C)(C)Cn1c(N)nc2ccc(-c3[nH]c(C(C)(C)C)nc3-c3ccc(F)cc3)nc21,Potency,[1],inactive
same,Potency,[3],inactive
same,Potency,[4],inactive
same,Potency,[6],inactive
same,Potency,[14],inactive
same,Potency,[9],inactive
same,Potency,[10],inactive
CN[C@@H](C)C(=O)N[C@H]1CN(C(=O)CC(C)C)CC[C@H]2CC[C@@H](C(=O)NC(c3ccccc3)c3ccccc3)N2C1=O,Potency,[1],inactive
same,Potency,[3],inactive
same,Potency,[5],inactive
same,Potency,[6],inactive
same,Potency,[7],inactive
same,Potency,[8],7.94 µM (active)
same,Potency,[9],5.62 µM (active)
CC(C)(C)NC(=O)Nc1cccc(Nc2ncc(F)c(NC(C)(C)CO)n2)c1,Potency,[1],inactive
same,Potency,[2],inactive
same,Potency,[3],inactive
same,Potency,[5],inactive
same,Potency,[6],inactive
same,Potency,[7],inactive
same,Potency,[14],inactive
same,Potency,[8],inactive
same,Potency,[9],inactive
same,Potency,[10],inactive
